NS1 function inh = qHTS Assay for Inhibitors of Influenza NS1 Protein Function. Potency, µM (doses to about 46.1 µM), for inactives: at the top dose activity, positive = more growth. 0.4% of 270,000 active; calls by dose curve; note: actives are rising curves; nearly all actives have a fitted effect of over 50% in size
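Recovery from NS1-induced slow growth read by OD600 in budding yeast switched to galactose assay medium (pH 6.0, -URA) at 1:100 dilution. Compound 23 nl per well; the matching strain lacking NS1 serves as control.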
Sm TGR inh = qHTS Assay for the Inhibitors of Schistosoma Mansoni Peroxiredoxins; Schistosoma mansoni thioredoxin glutathione reductase (TGR), Q962Y6; purified TGR, DTNB reduction, TNB absorbance 405 nm; Potency, µM (series often up to 114 µM), for the others: at the highest dose activity change, negative = inhibition, most hits filed as inhibitors; 3% of 360,000 active; note: % is set by controls: 0 for no effect and ±100 for the full control effect; nearly all actives have a fitted effect of over 60% in size
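Kinetic colorimetric format: TGR-catalysed, NADPH-driven DTNB reduction monitored via TNB absorbance. Enzyme dispensed at 20 nM; compound exposure 15 min at room temperature before reaction start.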
Pf growth 96h = Primary qHTS for delayed death inhibitors of the malarial parasite plastid, 96 hour incubation; Potency, µM (doses to about 28.7 µM), without a hit: at the highest dose activity change, negative = inhibition, hits mostly inhibitors; P. falciparum luciferase reporter growth, 96 h; 6.9% of 320,000 active; note: % is set by controls: 0 for no effect and ±100 for the full control effect
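Infected RBCs, 2% Hct / 0.05% parasitemia final; luciferase-reporter P. falciparum; cpd 96 h, 37 C, 5% CO2; luciferase detection reagent; luminescence.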
AMA1 RON2 block = qHTS for Inhibitors of AMA1-RON; Towards Development of Antimalarial Drug Lead: Primary Screen; Potency, µM (doses to about 58.2 µM), for the others: at the highest dose activity change, negative = inhibition, usual class: inhibitors; AlphaScreen AMA1-biotinylated RON2 peptide binding; 0.2% of 360,000 active; AID 720542, 2013; Plasmodium falciparum AMA1 (3D7) - RON2 peptide interaction;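 note: 0% = vehicle wells and -100% = peptide control; nearly all actives have a fitted effect of over 45% in size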
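AMA1 (3D7) with his tag at 25 nM final met compounds first, then biotinylated RON2 peptide at 25 nM; detection used donor plus acceptor beads, 10 µg/mL apiece, read by AlphaScreen after 30 min at room temperature.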
Pf growth 48h = Primary qHTS for delayed death inhibitors of the malarial parasite plastid, 48 hour incubation; P. falciparum luciferase growth in erythrocytes, 48 h; Potency, µM (highest dose often 28.7 µM), for inactives: top-dose activity change, negative = inhibition, actives largely listed as inhibitors; 5.9% of 310,000 active; note: % is set by controls: 0 for no effect and ±100 for the full control effect
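Growth was read as firefly luciferase luminescence after a 48 h, 37 C, 5% CO2 exposure of compounds to reporter-bearing P. falciparum cultures (0.1% parasitemia, 2% hematocrit final) in Albumax-supplemented RPMI 1640.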
An asterisk follows results filed as active; ? = inconclusive; . = no result given; [ ] = dose if it differs, or a comment. A selection: hits, their analogues and other compounds. The true share with any hit is near 11%. Unless noted, calls come from the whole dose curve; as a rule, active = well fitted curve in the direction sought with a large enough effect; inconclusive = small, poorly fitted or top-dose-only effect, or another doubt; inactive = no such curve, though single readings can be large; an effect the other way counts as inactive or inconclusive. Potency is the fitted concentration of half-maximal effect.

SMILES | NS1 function inh | Sm TGR inh | Pf growth 96h | AMA1 RON2 block | Pf growth 48h
CCN(CC)CCCN(Cc1cc2cc(OC)ccc2[nH]c1=O)C(=O)Nc1ccccc1 | -2% | -9% | ? | 6% | 9.3µM*
C/C(=C\c1cc2ccccc2o1)C1Nc2cccc3cccc(c23)N1 | . | 13µM* | ? | . | 47%
COc1ccccc1C(=O)NCCC(=O)N1CC=C(c2ccccc2)CC1 | . | -5% | ? | 0% | 12µM*
O=C(NN1C(=O)C2C3C=CC(C4CC34)C2C1=O)c1cccc(Cl)c1 (stereo not given) | 1% | 2% | ? | -10% | -4%
CCOC(=O)C1=C(C)c2ccccc2N(C(=O)OC)C1(C)C(=O)OCC (stereo not given) | . | . | . | -10% | .
Cc1ccc(C(=O)COC(=O)c2cccc(NC(=O)c3ccc(Cl)cc3Cl)c2)cc1 | . | 3% | . | . | .
COc1ccc(N2CC(C(=O)NCc3ccco3)CC2=O)cc1 (stereo not given) | 10% | 20µM* | 15% | 1% | 1%
Cc1ccc2[nH]c(=O)c(-c3nc4ccccn4c3NCc3ccco3)cc2c1 | 1% | -14% | 4.7µM* | -3% | 33%
CCOc1ccc(N2C(=O)C3C4C=CC(CC4)C3C2=O)c([N+](=O)[O-])c1 (stereo not given) | 13% | 50µM* | ? | 3% | 22%
COc1ccc(C2C=C(c3ccc(C)cc3)Nc3ncnn32)cc1 (stereo not given) | -141% | 28µM* | -4%[5.75 µM] | -1% | 12µM*
COc1ccc(C(=O)COC(=O)CCn2nnc(-c3cccc(O)c3OC)n2)cc1 | -3% | 4% | 12µM* | 2% | -7%
O=C1c2cccc3cccc(c23)C(=O)N1CC1CCN(CC(O)COCc2ccc3c(c2)OCO3)CC1 (stereo not given) | -3% | -4% | ? | 5% | 9.3µM*
Cc1cc(=O)[nH]c(N/N=C/c2ccccn2)n1 | 6% | -2% | ? | -42% | 2.9µM*
CNC(=O)/C(C#N)=C\c1ccc(CNS(=O)(=O)c2ccccc2)o1 | 14% | 0% | ? | -3% | -7%
Cc1cc(NC(=O)CCl)nn1C | 6% | 28µM* | 10µM* | -1% | ?
Cc1nc(NC(=O)c2ccccc2)sc1-c1csc(Nc2ccc(F)cc2)n1 | ? | -33% | 3.7µM* | . | ?
CC(C)c1nc2oc3c(N(C)CCO)ncnc3c2c2c1CCC2 | 7% | 8% | 0.83µM* | 9% | ?
O=C(COC(=O)c1cnccn1)Nc1ncc(C(F)(F)F)cc1Cl | . | . | . | 18% | .
COc1cccc(-c2c(-c3cc(OC)cc(OC)c3)n(C)c3ccc(-c4cccc5[nH]ccc45)cc23)c1 | . | -16% | ? | 0% | 1.9µM*
COC(=O)C1=C(C)NC(=O)NC1c1cn(-c2ccccc2)nc1-c1ccc(OC)c(Cl)c1 (stereo not given) | . | 2% | . | . | .
Cc1ccccc1OCC(O)Cn1c(=N)n(CCN2CCCCC2)c2ccccc21 (stereo not given) | . | 1% | . | . | .
O=C1CN(S(=O)(=O)c2ccc(F)cc2)CCN1 | . | . | . | 3% | .
CC(C)c1ccc(COC(=O)CN2C(=O)NC3(CCCCC3C)C2=O)cc1 (stereo not given) | . | -1% | 28% | 4% | ?
CCN(CC)C(=O)CC(c1ccc(N(C)C)cc1)c1c(OC)cc(OC)c2c(-c3ccccc3)cc(=O)oc12 (stereo not given) | -33% | -6% | 2.1µM* | 22µM* | 3.7µM*
C[N+](C)([O-])CCC=C1c2ccccc2CCc2ccccc21 | -11% | . | . | . | .
SMILES | NS1 function inh | Sm TGR inh | Pf growth 96h | AMA1 RON2 block | Pf growth 48h
O=C(c1ccc2ccccc2c1)N1CCN(c2ccc([N+](=O)[O-])c(N3CCOCC3)c2)CC1 | 4% | -7% | 8.3µM* | 13% | 7.4µM*
COC(=O)C1=C(c2cccc3c2S(=O)(=O)c2ccccc2-3)C[C@@H]2CC[C@H]1N2C(=O)N1CCOCC1 | . | -13% | 6.6µM* | -9% | 10µM*
OCC1(Cc2ccccc2)CCN(Cc2ccc(-c3ccco3)cc2)CC1 | 3% | 32µM* | 35% | 0% | ?
Cc1ccc(C2C=C(c3ccccc3)Nc3ncnn32)cc1 (stereo not given) | . | . | . | 19% | .
COc1ccc(CN2C(=O)NC(=O)/C(=C\c3ccco3)C2=O)cc1 | . | ? | 21% | ? | ?
O=C(C1CCCN(Cc2cc(Br)ccc2O)C1)N1CCCCC1 (stereo not given) | 0% | -2% | ? | 20% | 8.3µM*
O=C(CC1C(=O)NCCN1Cc1ccc(F)cc1Cl)NCc1ccon1 (stereo not given) | 16% | 13µM* | 73% | 10% | 4%
COc1ccc2c(c1)Cc1sc(NC(=O)c3ccccc3)nc1-2 | -2% | -22% | 2.9µM* | 26% | .
CCOC(=O)C1(Cc2cccc(F)c2)CCN(C(=O)C2CCCO2)CC1 (stereo not given) | 3% | 4% | 3% | -5% | -24%
CCOCCCNC(=S)N1CCN(c2nc(-c3ccc(F)cc3)cs2)CC1 | -14% | 10% | ? | -9% | 9.3µM*
Cc1cc(NCC2CCCCC2)nc2ccccc12 | -17% | -3% | ? | 0% | 3.3µM*
O=C(Nc1ccnn1C1CCN(C(=O)c2cc(Cl)ccc2F)CC1)C1CCOC1 (stereo not given) | -4% | 5% | ? | 1% | -8%
N#C/C(=C/c1ccc(Br)o1)C(N)=O | 5% | -23% | 7% | 4% | ?
COCCN(C(=O)CSc1nnc(-c2ccc(Cl)cc2)o1)c1c(N)n(CC(C)C)c(=O)[nH]c1=O | -1% | 4% | ? | -4% | ?
CCOC(=O)c1c(NC(=O)CSc2nc3ccc(C)cc3[nH]2)sc2c1CC(C)(C)NC2(C)C | . | 6% | 4.7µM* | -6% | 4.7µM*
O=C(c1ccc(Cl)c(S(=O)(=O)N2CCCC2)c1)N1CCN(c2ccccn2)CC1 | -8% | 8% | ? | -25% | .
COc1ccc(NC(=O)/C=C/c2ccc(C)o2)cc1S(=O)(=O)N1CCOCC1 | 7% | 18µM* | -3% | -1% | -1%
O=C(C[N+]12CCC(CC1)C(C(O)(c1ccccc1)c1ccccc1)C2)c1ccc(Br)cc1 (stereo not given) | 7% | 3% | 8.3µM* | -2% | ?
CC1(C)C2CCC1(C)C(NCC(O)COc1ccc(C#N)cc1)C2 (stereo not given) | -2% | -24% | 4.1µM* | ? | .
CCOC(=O)c1c(CSc2ccsc2)n(C)c2cc(Br)c(O)c(CN(C)C)c12 | 17% | -5% | ? | -1% | ?
Cc1ccc(S(=O)(=O)Nc2ccccc2-c2ccccc2)cc1 | -19% | 1% | 12µM* | 8% | -6%
COc1cc(NC(=S)NCc2cccnc2)c(OC)cc1Cl | . | ? | 12µM* | 15% | 5%
CN(CC1COc2ccccc2O1)C(=O)CSc1ncnc2sccc12 (stereo not given) | . | -11% | -27% | 4% | ?
